Results from PubChem BioAssay (NCATS).
Records with an inconclusive call do not appear. Activity calls are given as the source filed them. Calls follow the shape of the dose curve; as a rule, active = well fitted curve in the direction sought with a large enough effect; inconclusive = small, poorly fitted or top-dose-only effect, or another doubt; inactive = no such curve, though single readings can be large; an effect the other way counts as inactive or inconclusive.

Tests used:
[1] = molecular target: Glutathione peroxidase 1 (Homo sapiens) (UniProt P07203); experiment: Primary qHTS Assay for Inhibitors of Recombinant Selenoprotein Glutathione Peroxidase 1 (GPX1) (AID 1845191); also: nearly all actives have a fitted effect of over 65% in size
Chain of Glutathione peroxidase 1 (Homo sapiens) (P07203 whole entry, looked up): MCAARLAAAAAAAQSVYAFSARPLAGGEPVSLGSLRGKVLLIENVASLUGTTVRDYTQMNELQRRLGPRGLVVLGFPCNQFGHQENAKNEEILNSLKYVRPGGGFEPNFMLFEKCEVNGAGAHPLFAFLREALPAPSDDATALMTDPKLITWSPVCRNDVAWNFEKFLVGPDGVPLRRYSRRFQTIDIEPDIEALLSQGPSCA
Procedure, shortened: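 GPX1 10 nM, GR 100 nM, GSH 1 mM, NADPH 0.5 mM, CHP 0.5 mM (final). 30-min cpd preincubation, RT. Ex340/Em450 read t=0, t=15 min.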

[2] = molecular target: Phospholipid hydroperoxide glutathione peroxidase GPX4 (Homo sapiens) (UniProt P36969); experiment: Primary qHTS Assay for Inhibitors of Recombinant Selenoprotein Glutathione Peroxidase 4 (GPX4) (AID 1845192); also: nearly all actives have a fitted effect of over 65% in size
Chain of Phospholipid hydroperoxide glutathione peroxidase GPX4 (Homo sapiens) (P36969 whole entry, looked up): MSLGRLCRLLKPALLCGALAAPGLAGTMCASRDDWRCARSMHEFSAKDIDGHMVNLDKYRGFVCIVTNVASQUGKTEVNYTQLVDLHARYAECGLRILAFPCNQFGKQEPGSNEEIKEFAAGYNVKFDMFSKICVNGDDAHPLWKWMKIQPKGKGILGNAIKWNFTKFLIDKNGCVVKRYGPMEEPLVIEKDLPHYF
Procedure, shortened: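 qHTS, GR-coupled: GPX4 200 nM + cpd 30 min RT → GSH 1 mM, NADPH 0.5 mM, GR 100 nM → CHP 0.5 mM start; fluor 340/450 at t0 and t15 min; no-enzyme wells as control.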

[3] = molecular target: Luciferin 4-monooxygenase (Photinus pyralis) (UniProt P08659); experiment: Primary firefly luciferase (FLuc) qHTS assay for identification of artifact compounds. (AID 1845220); also: nearly all actives have a fitted effect of over 60% in size
Procedure, shortened: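 In this counter-screen for luciferase artifacts, test compounds met substrate (10 uM each luciferin and ATP) before 10 nM enzyme started the reaction. Light output was measured 5 min later.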

[4] = test system: Nanoluciferase (engineered Oplophorus gracilirostris luciferase); experiment: Primary Nanoluciferase (NLuc) qHTS assay for identification of artifact compounds. (AID 1845222);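 also: NLuc secreted into diluted conditioned medium of S16 cells; series mostly up to about 54 µM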
Procedure, shortened: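 Using secreted nanoluciferase in S16 culture medium (0.22 um filtered, 1:55 dilution), compounds were preincubated 15 min at RT. Signal was generated with Nano-Glo reagent (1:100) over 5 min.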

[5] = Primary redox qHTS assay for identification of artifact compounds. (AID 1845223)
Procedure, shortened: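 Redox-cycling detection via DTT (250 uM final) oxidation coupled to Amplex Red (25 uM)/HRP (250 mU/mL) in HBSS. 15 min preincubation plus 30 min after DTT, room temperature. Ex/Em 525/598 nm; 4-parameter Hill fit against DMSO and 10 uM DA3003.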

Measured: Potency

C/C=C(\C)C1C(C)=CC2CCC(OS(=O)(=O)O)C(C)C2C1/C=C/C=C/C(=O)O (stereo not drawn)
inactive: [1] | [2] | [3] | [4]

COc1cc(O)c2c(c1)C1(OC2=O)C(C)=CC(=O)C1O (stereo not drawn)
inactive: [1] | [2] | [3] | [4] | [5]

CS(=O)(=O)c1ccccc1N1CCN(c2nc3c(c(=O)[nH]2)CSCC3)CC1
inactive: [1] | [2] | [3] | [4] | [5]

COc1ccc(C(=O)CC(=O)O)c2c1C=CC(C)(C)O2
inactive: [1] | [2] | [3] | [4] | [5]

Cc1occc1C(=O)n1ccnc1
inactive: [1] | [2] | [3] | [4]

CC(C)=CCC[C@@](C)(O)[C@H]1CC[C@]2(C)[C@@H]1[C@H](O)CC1[C@@]3(C)CC[C@H](O[C@@H]4O[C@H](CO)[C@@H](O)[C@H](O)[C@H]4O[C@@H]4O[C@H](CO)[C@@H](O)[C@H](O)[C@H]4O)C(C)(C)[C@@H]3CC[C@]12C (stereo partly drawn)
inactive: [1] | [2] | [3] | [4] | [5]

CC/C=C\[C@H](O)[C@H](O)C1=C(C)C(=O)[C@]2(O1)C(=O)N[C@@](O)(C(=O)c1ccccc1)[C@@H]2O
inactive: [1] | [2] | [3] | [4] | [5]

C=C(C(=O)O)[C@H]1C[C@]2(C)C(=O)CC[C@]23O[C@H]1C[C@@H]3C
inactive: [1] | [2] | [3] | [4] | [5]

OC[C@H]1O[C@@H](OCc2ccccc2)[C@H](O[C@@H]2OC[C@@H](O)[C@H](O)[C@H]2O)[C@@H](O)[C@@H]1O
inactive: [1] | [2] | [3] | [4] | [5]

CC(=O)c1[nH]cc(CCC(=O)O)c1CC(=O)O
inactive: [1] | [2] | [3] | [4] | [5]

COc1cc(O)cc(O[C@@H]2O[C@H](CO)[C@@H](O[C@@H]3OC[C@](O)(CO)[C@H]3O)[C@H](O)[C@H]2O)c1OC
inactive: [1] | [2] | [3] | [4] | [5]

CC(C)C1NC(=O)C2CCCN2C1=O (stereo not drawn)
inactive: [1] | [2] | [3] | [4] | [5]

CC1(C)C2CCC1(C)C(OC(=O)C(O)(CC(=O)O)CC(=O)O)C2 (stereo not drawn)
inactive: [1] | [2] | [3] | [4] | [5]

C=CC(C)(CC/C=C(\C)C(=O)OC)OC1OC(COC(=O)CC(C)(O)CC(=O)O)C(O)C(O)C1O (stereo not drawn)
inactive: [1] | [2] | [3] | [4] | [5]

C[C@]1(C2CCCC2)Cc2cc(OCC(=O)O)c(Cl)c(Cl)c2C1=O
inactive: [1] | [2] | [3] | [4] | [5]

COC(=O)C1=COC(O[C@@H]2O[C@H](CO)[C@@H](O)[C@H](O)[C@H]2O)C2C(C)C(=O)CC12 (stereo partly drawn)
inactive: [1] | [2] | [3] | [4] | [5]

COC(=O)C1=CO[C@@H](O[C@@H]2O[C@H](CO)[C@@H](O)[C@H](O)[C@H]2O)[C@@H]2C(C)CC(=O)[C@]12O (stereo partly drawn)
inactive: [1] | [2] | [3] | [4] | [5]

COc1cc(O)c2c(c1Cl)CC(C)OC2=O (stereo not drawn)
inactive: [1] | [2] | [3] | [4] | [5]

C=C[C@H]1[C@H](O[C@@H]2O[C@H](CO)[C@@H](O)[C@H](O)[C@H]2O)OC=C2C(=O)N3Cc4c([nH]c5ccccc5c4=O)[C@@H]3C[C@H]21
inactive: [1] | [2] | [3] | [4] | [5]

COC(=O)C1=COC(OC2OC(CO)C(O)C(O)C2O)C2C(C)C(OC(C)=O)C(OC(=O)c3ccccc3)C12 (stereo not drawn)
inactive: [1] | [2] | [3] | [4] | [5]

COC(=O)C1=COC(OC2OC(CO)C(O)C(O)C2O)C2C(C)CC(=O)C12O (stereo not drawn)
inactive: [1] | [2] | [3] | [4] | [5]

Cc1ccc(Nc2nnc(-c3ccc([N+](=O)[O-])cc3)o2)cc1Cl
inactive: [1] | [2] | [3] | [4] | [5]

COc1cc(/C=C/CO[C@@H]2O[C@H](CO)[C@@H](O)[C@H](O)[C@H]2O)cc(OC)c1O[C@@H]1O[C@H](CO)[C@@H](O)[C@H](O)[C@H]1O
inactive: [1] | [2] | [3] | [4] | [5]

C=C[C@H]1[C@H](O[C@@H]2O[C@H](CO)[C@@H](O)[C@H](OC(=O)/C=C/c3ccc(O)c(OC)c3)[C@H]2O)OC=C2C(=O)OCC[C@]21O
inactive: [1] | [2] | [3] | [4] | [5]

COC(=O)[C@]1(Cc2ccc(O)c(CC=C(C)C)c2)OC(=O)C(O)=C1c1ccc(O)cc1
inactive: [1] | [2] | [3] | [4] | [5]

CC(C)(O)C1OC1C1=CC(=O)C2(C)OC2C1O (stereo not drawn)
inactive: [1] | [2] | [3] | [4] | [5]

O=C(/C=C/c1ccc(O)cc1)OCC1OC(O)C(OC2OC(CO)C(O)C(O)C2O)C(O)C1O (stereo not drawn)
inactive: [1] | [2] | [3] | [4] | [5]

C[C@]1(OC(=O)/C=C\c2ccc(O)cc2)C[C@@H](O)[C@]2(O)C=CO[C@@H](O[C@@H]3O[C@H](CO)[C@@H](O)[C@H](O)[C@H]3O)C12 (stereo partly drawn)
inactive: [1] | [2] | [3] | [4] | [5]
